D1 antag: antagonists of human D1 dopamine receptor; P21728; HEK293 TREx D1 cells, calcium flux, dopamine EC80; stronger effect = lower value; activity change, negative = inhibition, % at 10 µM; actives 3.2% (n = 360,000); AID 504652; in the data active = activity change below about -30%
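Calcium flux readout: force-coupled, inducible Hek293 Trex D1 line, cells induced overnight at 30 C with tetracycline, dye-loaded 30–90 min at RT. Antagonism scored against EC80 dopamine challenge given 180 s after compound.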
DRD3 antagonist: antagonists of human D3 dopamine receptor; D3R cells, DiscoveRx beta-arrestin luminescence, antagonist mode; stronger effect = lower value; P35462; max response, negative = inhibition, %; actives 2.5% (n = 360,000); in the data active = max response below about -50%; inconclusive = no clear call, values can overlap the other calls
Target sequence (P35462 whole entry, looked up): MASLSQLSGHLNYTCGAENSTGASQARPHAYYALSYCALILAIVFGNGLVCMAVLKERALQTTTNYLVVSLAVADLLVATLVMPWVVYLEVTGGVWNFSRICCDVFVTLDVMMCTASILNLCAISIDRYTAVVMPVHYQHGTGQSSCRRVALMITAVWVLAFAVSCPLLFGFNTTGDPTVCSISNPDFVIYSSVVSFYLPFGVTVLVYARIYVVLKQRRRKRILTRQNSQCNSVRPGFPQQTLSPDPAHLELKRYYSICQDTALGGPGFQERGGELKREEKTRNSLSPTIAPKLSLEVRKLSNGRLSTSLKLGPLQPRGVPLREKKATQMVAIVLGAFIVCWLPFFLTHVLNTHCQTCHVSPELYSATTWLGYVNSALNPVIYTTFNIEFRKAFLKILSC
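Cells expressing the human receptor were seeded at 1500 cells/well, incubated overnight at 37 degrees C in 5% CO2, then exposed to library compounds with dopamine controls for 90 minutes at 37 degrees C before luminescent detection.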
D1 ag: agonists of human D1 dopamine receptor; P21728; HEK293 T-REx D1 cells, calcium flux, agonist mode; activation, % at 2 µM; actives 1% (n = 360,000); in the data active = activation above about 30%
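Inducible HEK293 T-REx D1 cells, force-coupled to calcium signalling, were plated at 4000 cells/well with tetracycline and held overnight at 30 C. After no-wash calcium dye loading, compound-evoked calcium rise over 180 s flagged agonists.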
DRD3 agonist: D3 dopamine receptor (human) agonism; D3R DiscoveRx beta-arrestin cells, luminescence, 90 min; AID 652048; actives 0.58% (n = 410,000); P35462; max activation, %; in the data active = max activation above about 30%
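Cells at 1500/well, incubated overnight, then treated with pinned compounds (dopamine as control) for 90 min at 37 degrees C. DiscoveRx reagent added for 30 - 60 minutes at room temperature; luminescence read.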
D1 potentiator: enhances dopamine response at the human D1 receptor | HEK293 TREx D1 cells, calcium flux, dopamine EC20 potentiation | AID 504651 | P21728 | potentiation, % at 10 µM | actives 0.036% (n = 360,000); in the data active = potentiation above about 30%
Large screens that a line does not name were inactive; ! = not confirmed by another sample. Most compounds without a hit are left out; they make up all but 6% or so of the library.

O=C(Nc1ccccc1F)c1ccc(CN2CCN(c3ccccc3)CC2)cc1	DRD3 antagonist -53.5
CC(=O)Nc1ccc(C)c([N+](=O)[O-])c1	none
O=[N+]([O-])c1ccc(-n2cccc2/C=N/Nc2nc(N3CCCCC3)nc(N3CCCCC3)n2)cc1	none (no result: DRD3 antagonist, DRD3 agonist)
O=C(CCN1C(=O)/C(=C\c2ccccc2F)SC1=S)N1CCOCC1	none (no result: D1 antag, D1 ag, D1 potentiator)
COc1ccc(Br)cc1C1CC(=O)N2CN(Cc3ccccc3)CSC2=C1C#N (stereo unspecified)	D1 antag -31
COc1ccc(CC(=O)NC(C)CCc2ccccc2)cc1OC (stereo unspecified)	none
CC(C)C(=O)Nc1ccc(C(=O)Nc2ccc(S(=O)(=O)N3CCOCC3)cc2)cc1	none
COc1ccc(S(=O)(=O)c2cc(NS(=O)(=O)c3ccc(Cl)cc3)c(C)c(C)c2O)cc1	none (no result: DRD3 antagonist)
COc1cc(/C=C/C(=O)c2ccc3c(c2)OCO3)cc(Cl)c1O	D1 ag 246 (no result: D1 potentiator)
CCOC(=O)c1c(-c2cccs2)csc1NC(=O)CC(C)C	none
CSC1=NC2(CCN(C(=O)NC3CCCCC3)CC2)N=C1c1ccc(C)cc1	none (no result: DRD3 antagonist)
Cc1ccccc1Nc1nc(N)c2ccccc2n1	none
CCOc1ccc2nc(NC(=O)c3nc(SCc4ccc(C)cc4)ncc3Cl)sc2c1	none (no result: DRD3 antagonist)
COc1ccc(Br)cc1S(=O)(=O)N1CCCC1	D1 antag -36
COc1ccc(-c2noc(-c3nnn(-c4ccc(C(C)C)cc4)c3C)n2)cc1OC	DRD3 agonist 36.3 (no result: DRD3 antagonist)
CCN(CC)S(=O)(=O)c1ccc(Cl)c(NC(=S)NC(=O)C2CCCC2)c1	DRD3 antagonist inconclusive, D1 ag 32 (no result: D1 potentiator)
CCS(=O)(=O)NCCc1csc(-c2cccnc2)n1	D1 antag -35.9
CC1CCCCN1CCn1c(=S)[nH]c2cc3c(cc2c1=O)OCO3 (stereo unspecified)	none
CCN(C(=O)CSc1nc(-c2ccccc2)no1)c1cccc(C)c1	none (no result: DRD3 antagonist)
O=C(O)CCC(=O)N1CCN(c2cccc(Cl)c2)CC1	DRD3 antagonist -62.8
CCOc1ccc(OCC)c(NC(=O)C(NS(=O)(=O)c2cccs2)c2ccccc2)c1 (stereo unspecified)	none (no result: DRD3 antagonist)
Cc1ccsc1/C=N/NC(=O)C1CC(=O)N(c2ccccc2)C1 (stereo unspecified)	D1 antag -47
NC(=O)COc1ccc(-c2noc(COc3ccccc3[N+](=O)[O-])n2)cc1	none
COc1cc2[nH]cc(C(=O)NCCc3ccccc3)c(=O)c2cc1OC	D1 antag -32
O=c1c2cc(N3CCOCC3)ccc2[nH]c(=S)n1CCCN1CCN(c2ccccc2F)CC1	D1 antag -71 (no result: DRD3 antagonist, DRD3 agonist)
COc1cccc(-c2ccc(NC(=O)C3CCCN(CCCn4nc(C)cc4C)C3)cc2)c1 (stereo unspecified)	D1 ag 41
COc1cc(/C=C2\SC(=S)N(Nc3ccccc3)C2=O)ccc1O	DRD3 antagonist inconclusive, D1 ag 122
O=C(Nc1cccc(-n2cnnn2)c1)c1ccco1	D1 antag -57.0
COCCNC(=O)C(c1ccc(C)cc1)N(Cc1ccccc1)C(=O)CCC(=O)Nc1ccccn1 (stereo unspecified)	none
Cc1ccc2cc(CN(CCN3CCOCC3)C(=O)NCc3ccccc3)c(=O)[nH]c2c1C	none
Cc1ccc(C(=O)N/C(=C/c2ccc(Cl)cc2)C(=O)NCC2CCCO2)cc1 (stereo unspecified)	none
C=CC(=O)N1C/C(=C/c2ccc(F)cc2)C(=O)/C(=C\c2ccc(F)cc2)C1	DRD3 antagonist -61 (no result: D1 antag, D1 ag, D1 potentiator)
CC(=O)N1c2ccc(S(=O)(=O)N3CCCC(C(=O)Nc4ccc(F)cc4)C3)cc2CC1C (stereo unspecified)	none
COc1ccccc1NC(=S)NNC(=O)c1ccccc1Br	D1 antag -80
COc1ccc(CCNC(=O)CN2C(=O)COc3ccc(S(=O)(=O)N4CCCC4)cc32)c(OC)c1	D1 antag -86!
O=C(Oc1c(CN2CCOCC2)cc(Cl)c2cccnc12)c1ccccc1	DRD3 antagonist inconclusive
COCCn1c(C)cc(C(=O)CSc2cc(C)c3ccccc3n2)c1C	D1 antag -38
Cc1cccc(NC(=S)NC2CC3CCCC(C2)N3Cc2ccco2)c1 (stereo unspecified)	DRD3 antagonist -61
O=C(Nc1ccccc1)c1cccc(S(=O)(=O)Nc2cccc(F)c2)c1	D1 antag -40 (no result: DRD3 antagonist)
O=C(c1ccc(Cn2cc(Br)cn2)cc1)N1N=C(C(F)F)CC1(O)C(F)F (stereo unspecified)	D1 ag 48
CCOC(=O)C1=C(CSc2nc(CC)c(C)cc2C#N)OC(N)=C(C#N)C1c1ccc(OC)cc1 (stereo unspecified)	none
CCCCNC(=O)C1(C)CCN1C(=O)c1cncc(Br)c1 (stereo unspecified)	none (no result: D1 antag, D1 ag, D1 potentiator)
CN1C[C@@H]2[C@@H]3C(=O)N(Cc4ccccc4)C(=O)[C@@H]3[C@](C)(C1=O)N2C(=O)c1ccc(F)cc1	none (no result: D1 antag, D1 ag, D1 potentiator)
OC(C#CCN1CCCC1)(c1ccccc1)c1ccccc1	none
COc1ccc(C(=O)NCc2nnc(SCC(=O)Nc3ccc(C)cc3)n2-c2ccccc2)cc1	none (no result: DRD3 antagonist)
O=C(Nc1nc2ccccc2n1CCN1CCCCC1)c1ccc(Cl)cc1	none (no result: DRD3 antagonist, DRD3 agonist)
CCOC(CNc1c([N+](=O)[O-])c(=O)n(C)c(=O)n1C)OCC	none
O=C(CNC(=O)c1ccccc1)OC(C(=O)Nc1ccc2c(c1)OCO2)c1ccccc1 (stereo unspecified)	none (no result: DRD3 antagonist, DRD3 agonist)
CCC(C)(C)c1ccc(OCCCC[n+]2ccc(C)cc2)c(C(C)(C)CC)c1	D1 ag 127
Oc1ccc(-c2nc(-c3ccccc3)c(-c3ccc(Br)cc3)[nH]2)cc1	none (no result: DRD3 antagonist)
O=C1C(O)=C(O)C(=O)c2ccccc21	none (no result: D1 antag, D1 ag, D1 potentiator)
CC1CCCC(C)N1CC(O)COc1c(F)cc(Br)cc1F (stereo unspecified)	D1 antag -52.1
COc1ccccc1Nc1nc(N)nc(CN2CCCCC2)n1	none
CSCCC(NC(=O)c1cccc([N+](=O)[O-])c1)c1nc2ccccc2[nH]1 (stereo unspecified)	DRD3 antagonist -53.5
CC1(c2ccc3noc(-c4ccc(F)cc4)c3c2)OCCO1	none
Cc1ccccc1NC(=O)CCNC(=O)Cn1ccc2ccccc2c1=O	D1 antag -35 (no result: DRD3 antagonist)
CN(C)CCCn1c(NC(=O)C2CCCCC2)nc2ccccc21	DRD3 antagonist -52
